# FLuc counter – qHTS profiling assay for firefly luciferase inhibitor/activator using purifed enzyme and Km concentrations of substrates (counterscreen for miR-21 project) | AID 588342, 2011 | purified FLuc, Km substrates, luminescence inhibition | Potency, µM (top dose mostly 57.5 µM), usual class: inhibitors | 6.9% of 360,000 active | Luciferin 4-monooxygenase (Photinus pyralis), P08659; also: nearly all actives have a fitted effect of over 55% in size
# Target sequence (P08659 whole entry, looked up): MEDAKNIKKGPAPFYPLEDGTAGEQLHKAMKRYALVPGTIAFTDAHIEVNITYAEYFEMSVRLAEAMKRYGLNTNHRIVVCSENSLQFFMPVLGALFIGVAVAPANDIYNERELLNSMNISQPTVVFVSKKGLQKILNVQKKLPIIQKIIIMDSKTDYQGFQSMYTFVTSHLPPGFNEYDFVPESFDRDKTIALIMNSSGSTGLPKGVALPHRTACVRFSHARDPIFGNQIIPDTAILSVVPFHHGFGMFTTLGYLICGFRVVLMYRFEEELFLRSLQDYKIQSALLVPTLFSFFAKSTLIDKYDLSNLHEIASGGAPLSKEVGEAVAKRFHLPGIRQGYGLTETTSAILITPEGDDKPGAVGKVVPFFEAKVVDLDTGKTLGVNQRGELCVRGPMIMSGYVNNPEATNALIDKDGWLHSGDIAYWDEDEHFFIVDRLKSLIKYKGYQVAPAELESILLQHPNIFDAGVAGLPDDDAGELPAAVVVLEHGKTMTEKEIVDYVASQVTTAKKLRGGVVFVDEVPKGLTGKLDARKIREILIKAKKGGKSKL
#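 Purified P. pyralis luciferase (10nM final) with 10uM D-luciferin and 10uM ATP (Km levels) in 50mM Tris acetate pH 7.5, 10mM Mg acetate, 0.01% Tween-20, 0.05% BSA; qHTS 6-point titration, ~60 µM downward; luminescence read.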
# ELG1 genotox – qHTS screen for small molecules that induce genotoxicity in human embryonic kidney (HEK293T) cells expressing luciferase-tagged ELG1; HEK293T ELG1-luciferase reporter, luminescence, 16 h; Potency, µM (doses to about 46 µM), hits mostly activators; 1.3% of 330,000 active; also: nearly all actives have a fitted effect of over 60% in size
#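 Genotoxic stress is detected as increased luminescence from luciferase-tagged ELG1 in HEK293T cells, measured with ONE-Glo after a 16 hr treatment at 37 °C.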
# Rab9 promoter act – qHTS Assay for Rab9 Promoter Activators | Potency, µM (top dose mostly 9.22 µM), most hits filed as activators | Huh7 Rab9 promoter-luciferase reporter, luminescence, 24 h | 2.8% of 320,000 active | AID 485297, 2010; also: nearly all actives have a fitted effect of over 60% in size
#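 Cells were plated at 1500 per well in reduced-serum medium with 10% FBS and left 2 h. Compound in DMSO was then added for 24 h at 37 °C. Reporter signal was read by luminescence after 10 min with luciferase detection reagent.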
# SMN2 splice up – qHTS Assay for Enhancers of SMN2 Splice Variant Expression; HEK293 SMN2-luciferase splicing reporter, luminescence, 30-36 h; Potency, µM (top dose mostly 46.1 µM), usual class: activators; 2.8% of 210,000 active; AID 1458, 2008; also: nearly all actives have a fitted effect of over 55% in size
#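 qHTS luciferase splicing reporter: luminescence rises when SMN2 exon 7 is included in transfected HEK293 cells. Compound exposure lasted 30-36 h at 37C, with 4.5 mM final sodium butyrate as control, followed by a ONE-Glo read.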
# ELG1 repair inh – qHTS screen for small molecules that inhibit ELG1-dependent DNA repair in human embryonic kidney (HEK293T) cells expressing luciferase-tagged ELG1. HEK293T ELG1-luciferase reporter, luminescence, 16 h; DNA damage induced by 5-fluorouridine. Potency, µM (titrated, usually from 46.1 µM), hits mostly inhibitors. 2.3% of 330,000 active. AID 504467, 2011; also: nearly all actives have a fitted effect of over 55% in size
#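 Cells (2,000 per well) received 5-fluorouridine plus test compound or DMSO and were incubated 16 hr at 37 °C, 5% CO2. Luciferase activity was read by luminescence 30 min after ONE-Glo addition; signal suppression marked inhibition of damage-induced ELG1 function.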
# NPC1 prom act – qHTS Assay for NPC1 Promoter Activators | Huh7 NPC1 promoter luciferase reporter, 24 h | Potency, µM (doses to about 9.22 µM), hits mostly activators | 2.4% of 320,000 active; also: nearly all actives have a fitted effect of over 60% in size
#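 Quantitative HTS used a cell-based reporter: Huh7 cells stably bearing the NPC1 promoter upstream of luciferase were treated with compounds for 24 h, and promoter activation was read as luminescence.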
# Hits are given with their value; . = inactive; ? = inconclusive; / = not tested or not shown; [ ] = remark or other dose. Sampled rows, rich in hits. Any-hit rate of the full collection: about 9.4%. Calls follow the shape of the dose curve; as a rule, active = well fitted curve in the direction sought with a large enough effect; inconclusive = small, poorly fitted or top-dose-only effect, or another doubt; inactive = no such curve, though single readings can be large; an effect the other way counts as inactive or inconclusive.
SMILES,FLuc counter,ELG1 genotox,Rab9 promoter act,SMN2 splice up,ELG1 repair inh,NPC1 prom act
COC(=O)Cn1nc(C)c2c(C)n(-c3ccccc3)nc2c1=O,.,/,/,.,/,/
O=C(Nc1nnc(-c2ccccc2F)s1)Nc1ccccc1F,.,.,2µM,?,?,?
CCOC(=O)c1cnn(-c2cccc(F)c2)c1C1CCNCC1,.,/,/,.,/,/
COc1ccc(C(C#N)N2N=C(C)CC2c2ccccc2)cc1 (stereo not given),.,.,.,/,.,.
CCCCCn1c(CN(C)Cc2ccccc2)nc2c1c(=O)n(C)c(=O)n2C,.,.,.,.,18.4µM,.
Cc1ccc(C(=O)C(C(=O)/C=C/c2ccccc2)=C2SCCCS2)cc1,.,.,.,.,18.4µM,.
CCCCC(=O)Nc1ccc(NC(=O)c2ccccc2OC)cn1,.,.,.,/,18µM,.
O=C(Nc1ccc2nc3n(c(=O)c2c1)CCCCC3)c1ccccn1,7.57µM,?,1.12µM,3.16µM,?,1.58µM
O=C(CSc1nnc(-c2ccco2)o1)N1CCCCC1,?,.,3.2µM,/,?,?
Nc1nc(N)c(S(=O)(=O)c2ccccc2)c(Nc2ccc(Br)cc2)n1,.,/,/,.,/,/
COCCn1c(C)cc(C2=NNC(=Nc3ccc(OC)cc3)SC2)c1C,?,.,?,.,.,.
Cc1ccc(COC(=O)c2cc(S(=O)(=O)N3CCOCC3)ccc2C)cc1,/,.,.,/,23µM,.
Cc1nn(C(C)C(=O)NCc2cccc(F)c2)c(=O)c2c1sc1ccccc12 (stereo not given),11µM,/,/,/,/,/
Cc1nc(NS(=O)(=O)c2ccccc2)sc1C(=O)NNS(=O)(=O)c1ccccc1,.,.,.,/,.,.
COc1cccc(C2C(=O)N(C3CCCCC3)CC(=O)N2Cc2ccc(Cl)cc2)c1 (stereo not given),.,/,/,/,/,/
COc1ccc(-c2nc(/C=C3\C(C)=Nc4ccccc43)c(O)o2)cc1,?,.,.,.,.,.
Cn1c(=O)n(C)c2cc(N3CCCCC3)c(NC(=O)c3c(F)cccc3F)cc21,.,/,/,.,/,/
CC(=O)c1c(C)[nH]c(C(=O)Nc2ccc(S(=O)(=O)N(C)C)cc2)c1C,.,.,.,/,?,.
Cc1nc(NC(=O)C2CCCC2)sc1Cc1ccc2c(c1)OCO2,16.9µM,.,?,?,?,.
Cc1ccc(-n2c(O)c(/C=N/Nc3ccc(S(=O)(=O)N4CCOCC4)cc3[N+](=O)[O-])c3ccccc3c2=O)c(C)c1,23.9µM,.,.,.,?,.
CCOC(=O)c1cc(S(=O)(=O)Nc2ccccc2OCC)[nH]n1,.,/,/,/,/,/
Cc1ccc(C(=O)N/C(=C/c2ccccc2)C(=O)NCc2ccncc2)cc1,.,.,.,/,?,.
O=C1OC(c2ccccc2)=N/C1=C\C=C\c1ccco1,4.78µM,.,.,/,.,.
O=C(CCCCCCN1C(=O)c2ccccc2C1=O)Nc1nccs1,.,.,.,.,16µM,.
O=C(NCc1ccccc1Br)c1ccc(-n2cnc3cccnc32)cc1,.,/,/,/,/,/
SMILES,FLuc counter,ELG1 genotox,Rab9 promoter act,SMN2 splice up,ELG1 repair inh,NPC1 prom act
CCc1ccc(Nc2nnc(SCC(=O)N(C)C3CCS(=O)(=O)C3)s2)cc1 (stereo not given),0.43µM,?,?,/,?,3.5µM
CC(C)(C)C(=O)COC(=O)c1cccc(NC(=O)c2ccco2)c1,?,.,.,?,?,.
N#C/C(=C(/O)c1ccc2c(c1)OCO2)c1nc2cc(C(F)(F)F)ccc2s1,16.9µM,.,.,/,.,.
CCc1ccc(NC(=O)c2cc(-c3cccs3)on2)cc1,?,.,.,.,?,.
CCC(=O)N1c2ccc(S(=O)(=O)NCc3ccc(F)cc3)cc2CC1C (stereo not given),.,/,/,.,/,/
CNC(=O)Nc1ccc(Cl)cc1,?,.,.,.,.,.
COc1ccc(Nc2nc(N)c3cc(OC)c(OC)cc3n2)cc1,15µM,/,/,.,/,/
O=S(=O)(NCC1COc2ccccc2O1)c1ccccc1F (stereo not given),/,.,/,/,.,/
O=Cc1ccc(OCCCOc2cccc3cccnc23)cc1,.,.,.,/,.,.
Cc1cc(/C=C2\Cc3ccccc3C2=O)c(C)n1-c1ccccc1,0.19µM,1.16µM,.,4.47µM,?,.
Cc1cc(=O)oc2cc(OCCc3ccccc3)ccc12,12µM,?,?,/,?,.
NC(CCC(=O)NC(CCSC(CC(=O)O)C(=O)O)C(=O)NCC(=O)O)C(=O)O (stereo not given),/,/,/,.,/,/
Cc1ccc(NC(=O)c2c(C)noc2C)cc1,.,.,.,.,.,.
O=C(Oc1ccc(/C=N/NC(=O)c2ccco2)cc1)c1ccccc1,.,?,?,/,?,.
c1cncc(-c2csc(-c3cccnc3)n2)c1,?,.,.,/,.,.
CCn1cc(C(=O)N(C)c2cc(C)ccc2OC)c2cc(OC)c(OC)cc2c1=O,.,.,.,/,?,.
CC(C)(C)c1cc(C(=O)N/N=C/c2ccc(-c3ccccc3[N+](=O)[O-])o2)n[nH]1,21.3µM,.,.,/,?,.
COc1cc(C(=O)NCc2ccc(-c3nc4ccccc4s3)cc2)cc(OC)c1OC,0.601µM,?,?,17.8µM,?,.
CCOC(=O)c1c(NC(=O)c2ccoc2C)sc(C(=O)N(C)C)c1C,.,.,.,.,7.3µM,.
O=C(Nc1cccc2cccnc12)[C@@H]1[C@@H](C(=O)O)[C@H]2CC[C@@H]1O2,/,/,/,.[9.22 µM],/,/
O=C(Nc1nc(-c2ccc(-c3ccccc3)cc2)cs1)C1=COCCO1,?,.,.,.,?,.
CCOC(=O)c1c(C)[nH]c(C(=O)COC(=O)[C@H](C)NC(=O)c2ccccc2Cl)c1C,21µM,?,.,.,?,.
Cc1cnn(C(=S)NCCc2ccccc2)c1,19µM,15µM,?,?,?,?
CCOc1ccc(Oc2ccc(C(F)(F)F)cc2N)cc1,?,.,.,.[1.84 µM],?,.
Cc1nn(C)c(C)c1S(=O)(=O)N1CCC(C(=O)NC2CCCc3ccccc32)CC1 (stereo not given),.,.,.,.,.,.
SMILES,FLuc counter,ELG1 genotox,Rab9 promoter act,SMN2 splice up,ELG1 repair inh,NPC1 prom act
COc1ccc(C(=O)N/N=C(\c2ccccc2)c2ccccn2)cc1,?,?,.,.,?,.
Cc1ccc(NC(=O)COCC(=O)Nc2ccc(C)cc2)cc1,.,.,.,/,.,.
COc1ccc2nc(NC(=O)C3=NN(c4ccccc4)C(=O)CC3)sc2c1,?,.,.,.,.,.
c1ccc(OCCSc2nnc3sc4ccccc4n23)cc1,0.43µM,?,0.32µM,.,?,0.35µM
CN(C(=O)c1cc2c(=O)oc3ccccc3c2s1)c1ccc(F)cc1,.,/,/,.,/,/
CC1(C)Oc2ccc(NC(=O)C3COc4ccccc4O3)cc2O1 (stereo not given),1.9µM,?,0.501µM,.,?,1.58µM
